From PubChem BioAssay (EPA / NIEHS)
Inconclusive results are not listed. Active and inactive are the calls of the source. Rule for the calls, unless noted: active = hit-call score of the fitted dose curve at least 0.9, where 1 is the maximum; inactive = score below 0.9.

Key:
[1] = read-out: Protein phosphatase 2A (PPP2R4), PTPA (gene 5524); experiment: LTEA_HepaRG_PPP2R4: Life Technologies and Expression Analysis (LTEA) Assay for Protein phosphatase 2A (PPP2R4) using HepaRG (AID 2283522); conditions: mRNA level, 48 h; actives raise or lower the signal
Outline: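 Cells were plated, cultured 48 h, switched to serum-free induction medium, then dosed for 48 h (8 points, max 100 uM, 0.5% DMSO). RNA was isolated and PPP2R4 expression measured by TaqMan qRT-PCR.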

[2] = read-out: Phosphatase and tensin (PTEN), PTEN (gene 5728); experiment: LTEA_HepaRG_PTEN: Life Technologies and Expression Analysis (LTEA) Assay for Phosphatase and tensin (PTEN) using HepaRG (AID 2283523); conditions: mRNA level, 48 h; actives raise or lower the signal
Outline: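 Expression of PTEN is quantified in the human liver line HepaRG following two days of dosing (top concentration 100 uM, half-log dilutions, 0.5% DMSO). Values derive from bidirectional curve fitting relative to DMSO controls.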

[3] = read-out: solute carrier (SLC22A1), SLC22A1 (gene 6580); experiment: LTEA_HepaRG_SLC22A1: Life Technologies and Expression Analysis (LTEA) Assay for solute carrier (SLC22A1) using HepaRG (AID 2283524); conditions: mRNA level, 48 h; actives raise or lower the signal
Outline: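 Transcript induction or suppression of SLC22A1 in human HepaRG cultures is scored after 48 h chemical treatment, with DMSO (0.5%) as baseline for bidirectional fitting. Concentrations span eight half-log points topping at 100 uM.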

[4] = read-out: NAD(P)H dehydrogenase [quinone] 1 (NQO1), NQO1 (gene 1728); experiment: LTEA_HepaRG_NQO1: Life Technologies and Expression Analysis (LTEA) Assay for NAD(P)H dehydrogenase [quinone] 1 (NQO1) using HepaRG (AID 2283526); conditions: mRNA level, 48 h; actives raise or lower the signal
Outline: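 Transcript induction or suppression is quantified by qRT-PCR in human HepaRG liver cells dosed for 48 hours. Eight half-log concentrations topping at 100 uM are used, with 0.5% DMSO as vehicle and baseline.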

[5] = read-out: Nuclear factor erythroid 2-related factor 2 (Homo sapiens) (UniProt Q16236); experiment: LTEA_HepaRG_NFE2L2: Life Technologies and Expression Analysis (LTEA) Assay for Nuclear factor erythroid 2-related factor 2 (NFE2L2) Transcription Factor using HepaRG (AID 2283527); conditions: mRNA level, 48 h; actives raise or lower the signal;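 note: TaqMan qRT-PCR transcript level normalised to ACTB GAPDH and POLR2A housekeeping genes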
Outline: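 Human liver HepaRG line treated in duplicate for 48 h with an eight-point series topping at 100 uM. Gene expression of NFE2L2 by qRT-PCR, bidirectionally fitted against the vehicle control.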

[6] = read-out: succinate dehydrogenase complex iron sulfur subunit B (SDHB), SDHB (gene 6390); experiment: LTEA_HepaRG_SDHB: Life Technologies and Expression Analysis (LTEA) Assay for succinate dehydrogenase complex iron sulfur subunit B (SDHB) using HepaRG (AID 2283528); conditions: mRNA level, 48 h; actives raise or lower the signal
Outline: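 Readout is SDHB transcript level by qRT-PCR, normalised to three housekeeping genes and fitted bidirectionally against 0.5% DMSO vehicle. Human HepaRG cells were treated for 48 h at up to 100 uM.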

[7] = read-out: Signal transducer and activator of transcription 3 (Homo sapiens) (UniProt P40763); experiment: LTEA_HepaRG_STAT3: Life Technologies and Expression Analysis (LTEA) Assay for Signal transducer and activator of transcription (STAT3) using HepaRG (AID 2283529); conditions: mRNA level, 48 h; actives raise or lower the signal
Outline: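 In this transcriptional endpoint, HepaRG cultures receive test chemicals at up to 100 uM for 48 h, tested in duplicate. STAT3 mRNA is normalized to ACTB, GAPDH and POLR2A.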

[8] = read-out: solute carrier (SLCO1B1), SLCO1B1 (gene 10599); experiment: LTEA_HepaRG_SLCO1B1: Life Technologies and Expression Analysis (LTEA) Assay for solute carrier (SLCO1B1) using HepaRG (AID 2283530); conditions: mRNA level, 48 h; actives raise or lower the signal
Outline: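 HepaRG, serum-free induction medium, 48 h dosing, 8-pt half-log from 100 uM, 0.5% DMSO vehicle, duplicates. Readout: SLCO1B1 mRNA, qRT-PCR, ACTB/GAPDH/POLR2A normalization; up or down fit vs DMSO.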

[9] = read-out: sulfotransferase 2A1 (SULT2A1), SULT2A1 (gene 6822); experiment: LTEA_HepaRG_SULT2A1: Life Technologies and Expression Analysis (LTEA) Assay for sulfotransferase 2A1 (SULT2A1) using HepaRG (AID 2283531); conditions: mRNA level, 48 h; actives raise or lower the signal
Outline: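 Transcript levels of SULT2A1, quantified by qRT-PCR and normalized to three housekeeping genes, serve as the readout. Human HepaRG cultures receive test chemicals for 48 h at up to 100 uM in half-log steps, with 0.5% DMSO vehicle.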

[10] = read-out: Transforming Growth Factor (TGFA), TGFA (gene 7039); experiment: LTEA_HepaRG_TGFA: Life Technologies and Expression Analysis (LTEA) Assay for Transforming Growth Factor (TGFA) using HepaRG (AID 2283532); conditions: mRNA level, 48 h; actives raise or lower the signal
Outline: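 Gene expression of TGFA was quantified by qRT-PCR after human HepaRG cells were treated for 48 h with test chemicals (eight concentrations, highest 100 uM, 0.5% DMSO). Activity in either direction was fitted relative to DMSO.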

TIMP1, TIMP1 (gene 7076) = experiment: LTEA_HepaRG_TIMP1: Life Technologies and Expression Analysis (LTEA) Assay for TIMP1 using HepaRG (AID 2283534); conditions: mRNA level, 48 h; actives raise or lower the signal
Outline: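 Readout is TIMP1 mRNA level measured by qRT-PCR and normalized to three housekeeping genes. Human HepaRG cells were treated for 48 h in duplicate at eight concentrations up to 100 uM (0.5% DMSO); gain or loss fitted against DMSO.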

[11] = read-out: Tumor necrosis factor receptor 1 (TNFRSF1A), TNFRSF1A (gene 7132); experiment: LTEA_HepaRG_TNFRSF1A: Life Technologies and Expression Analysis (LTEA) Assay for Tumor necrosis factor receptor 1 (TNFRSF1A) using HepaRG (AID 2283535); conditions: mRNA level, 48 h; actives raise or lower the signal
Outline: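 Read-out is TNFRSF1A transcript level by TaqMan qRT-PCR, normalized to three housekeeping genes, scored as gain or loss of signal versus 0.5% DMSO. Human HepaRG cells received test chemicals for 48 h at up to 100 uM (half-log series).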

[12] = read-out: Thyroid Hormone Responsive (THRSP), THRSP (gene 7069); experiment: LTEA_HepaRG_THRSP: Life Technologies and Expression Analysis (LTEA) Assay for Thyroid Hormone Responsive (THRSP) using HepaRG (AID 2283536); conditions: mRNA level, 48 h; actives raise or lower the signal
Outline: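 Cell model: human HepaRG, approx. 100,000 cells/well, 0.5% DMSO vehicle. Exposure lasts 48 h; phenobarbital 1 mM serves as induction positive control. Gene expression is measured by qRT-PCR against three endogenous control genes.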

[13] = read-out: UDP glucuronosyltransferase (UGT1A1), UGT1A1 (gene 54658); experiment: LTEA_HepaRG_UGT1A1: Life Technologies and Expression Analysis (LTEA) Assay for UDP glucuronosyltransferase (UGT1A1) using HepaRG (AID 2283538); conditions: mRNA level, 48 h; actives raise or lower the signal
Outline: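 Cells are plated, cultured 48 h, switched to serum-free induction medium, then dosed 48 h at eight concentrations (max 100 uM, 0.5% DMSO). RNA is isolated and UGT1A1 expression measured by qRT-PCR; changes versus DMSO are fitted in both directions.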

[14] = read-out: UDP glucuronosyltransferase (UGT1A6), UGT1A6 (gene 54578); experiment: LTEA_HepaRG_UGT1A6: Life Technologies and Expression Analysis (LTEA) Assay for UDP glucuronosyltransferase (UGT1A6) using HepaRG (AID 2283539); conditions: mRNA level, 48 h; actives raise or lower the signal
Outline: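 HepaRG, 48 h post-plating switch to serum-free induction medium; chemical 48 h, 100 uM top, half-log x8, duplicate, 0.5% DMSO. Phenobarbital 1mM induction control. UGT1A6 mRNA by TaqMan qRT-PCR; gain/loss fit vs DMSO.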

[15] = read-out: X-box binding protein 1 (XBP1), XBP1 (gene 7494); experiment: LTEA_HepaRG_XBP1: Life Technologies and Expression Analysis (LTEA) Assay for X-box binding protein 1 (XBP1) using HepaRG (AID 2283540); conditions: mRNA level, 48 h; actives raise or lower the signal
Outline: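 Transcript levels of XBP1, measured by qRT-PCR and normalised to three housekeeping genes, were fitted bidirectionally relative to 0.5% DMSO controls. Human HepaRG cells received eight-point half-log dilutions from 100 uM for 48 h.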

[16] = ATG_XTT_Cytotoxicity: Cytotoxicity Assessment in the Attagene TRANS-FACTORIAL HepG2 Assay (AID 2283584; active = hit-call score of the fitted dose curve at least 0.9, where 1 is the maximum)
Outline: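 Cells: human HepG2, transiently transfected with MRTU reporter constructs. Exposure 24 h. Readout: XTT, cell number. Baseline/neg ctrl DMSO; loss-of-signal scored.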

[17] = LTEA_HepaRG_LDH_cytotoxicity: Cytotoxicity Assessment in the Life Technologies and Expression Analysis (LTEA) Assay (AID 2283563; active = hit-call score of the fitted dose curve at least 0.9, where 1 is the maximum;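 for AC50: LDH activity released into spent culture medium as a marker of cell death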)
Outline: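 Cells were thawed and plated for 48 h. Medium was then replaced with serum-free induction medium. Chemicals (8 half-log points, maximum 100 uM, 0.5% DMSO) were added in duplicate for 48 h, after which spent medium was assayed for LDH.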

Measured: AC50

Sequence of Signal transducer and activator of transcription 3 (Homo sapiens) (P40763 whole entry, looked up): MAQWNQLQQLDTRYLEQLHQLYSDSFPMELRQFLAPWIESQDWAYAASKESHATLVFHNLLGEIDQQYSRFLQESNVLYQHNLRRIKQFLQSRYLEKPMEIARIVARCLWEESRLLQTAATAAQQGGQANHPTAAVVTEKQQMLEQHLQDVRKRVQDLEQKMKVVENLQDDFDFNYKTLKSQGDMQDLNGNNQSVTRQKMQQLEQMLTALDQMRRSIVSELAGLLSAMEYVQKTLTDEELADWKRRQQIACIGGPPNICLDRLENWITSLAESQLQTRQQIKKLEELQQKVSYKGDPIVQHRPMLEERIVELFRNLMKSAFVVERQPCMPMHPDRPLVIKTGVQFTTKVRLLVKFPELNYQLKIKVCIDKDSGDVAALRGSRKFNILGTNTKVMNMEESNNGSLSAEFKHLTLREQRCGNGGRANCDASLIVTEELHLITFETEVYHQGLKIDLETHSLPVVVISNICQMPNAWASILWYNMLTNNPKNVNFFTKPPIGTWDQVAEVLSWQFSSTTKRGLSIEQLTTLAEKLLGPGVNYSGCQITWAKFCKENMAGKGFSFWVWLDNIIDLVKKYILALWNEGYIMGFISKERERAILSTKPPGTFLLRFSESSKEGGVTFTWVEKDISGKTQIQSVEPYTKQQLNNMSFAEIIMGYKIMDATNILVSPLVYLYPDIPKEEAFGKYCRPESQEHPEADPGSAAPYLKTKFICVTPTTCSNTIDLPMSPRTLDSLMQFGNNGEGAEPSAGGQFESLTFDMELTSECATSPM
Sequence of Nuclear factor erythroid 2-related factor 2 (Homo sapiens) (Q16236 whole entry, looked up): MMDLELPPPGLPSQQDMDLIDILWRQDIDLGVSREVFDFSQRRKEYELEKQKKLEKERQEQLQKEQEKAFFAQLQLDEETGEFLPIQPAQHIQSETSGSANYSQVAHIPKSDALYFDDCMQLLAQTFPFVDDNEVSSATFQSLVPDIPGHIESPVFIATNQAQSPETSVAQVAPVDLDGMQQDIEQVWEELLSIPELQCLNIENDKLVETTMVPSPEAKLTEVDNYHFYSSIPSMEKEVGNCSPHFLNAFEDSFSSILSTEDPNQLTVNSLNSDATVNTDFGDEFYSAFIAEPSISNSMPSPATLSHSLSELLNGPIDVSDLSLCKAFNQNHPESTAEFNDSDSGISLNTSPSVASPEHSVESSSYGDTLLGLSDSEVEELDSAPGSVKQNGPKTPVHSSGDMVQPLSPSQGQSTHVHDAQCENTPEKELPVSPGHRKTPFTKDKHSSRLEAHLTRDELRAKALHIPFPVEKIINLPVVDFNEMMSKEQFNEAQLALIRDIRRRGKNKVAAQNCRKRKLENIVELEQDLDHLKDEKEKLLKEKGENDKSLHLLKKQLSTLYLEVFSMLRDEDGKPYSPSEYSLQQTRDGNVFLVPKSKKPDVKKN

CC(C)O.CC(C)O.OCCN(CCO)CCO.OCCN(CCO)CCO.[Ti]
not listed: [17]
inactive: all other assays above

COCC(=O)N(c1c(C)cccc1C)[C@H](C)C(=O)OC
inactive: [16]

O=C(O)C1(c2ccc3c(c2)OC[C@H](Cc2ccc(-c4ccccc4)cc2)[C@H]3O)CCCC1
active: [1] 80.5 µM | [2] 91.5 µM | [6] 81.6 µM | TIMP1, TIMP1 (gene 7076) 78.8 µM | [17] 77.6 µM
not listed: [16]
inactive: all other assays above

C#CCOC(=O)/C=C(C)/C=C/CC(C)CCCC(C)C (centres undefined)
inactive: [16]

COc1ccccc1N
inactive: all assays above
